Out of some 310,000 compounds screened, about 14,000 (4.5%) showed an effect of 50% or more. The effect is printed as a negative number. Shown is part of a subset that was picked to be rich in strong results.
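Also: peak tail current of the secondary pulse compared with the same well before compound.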

Sequence of human ether-à-go-go-related gene (hERG) potassium channel (Q12809 whole entry, looked up): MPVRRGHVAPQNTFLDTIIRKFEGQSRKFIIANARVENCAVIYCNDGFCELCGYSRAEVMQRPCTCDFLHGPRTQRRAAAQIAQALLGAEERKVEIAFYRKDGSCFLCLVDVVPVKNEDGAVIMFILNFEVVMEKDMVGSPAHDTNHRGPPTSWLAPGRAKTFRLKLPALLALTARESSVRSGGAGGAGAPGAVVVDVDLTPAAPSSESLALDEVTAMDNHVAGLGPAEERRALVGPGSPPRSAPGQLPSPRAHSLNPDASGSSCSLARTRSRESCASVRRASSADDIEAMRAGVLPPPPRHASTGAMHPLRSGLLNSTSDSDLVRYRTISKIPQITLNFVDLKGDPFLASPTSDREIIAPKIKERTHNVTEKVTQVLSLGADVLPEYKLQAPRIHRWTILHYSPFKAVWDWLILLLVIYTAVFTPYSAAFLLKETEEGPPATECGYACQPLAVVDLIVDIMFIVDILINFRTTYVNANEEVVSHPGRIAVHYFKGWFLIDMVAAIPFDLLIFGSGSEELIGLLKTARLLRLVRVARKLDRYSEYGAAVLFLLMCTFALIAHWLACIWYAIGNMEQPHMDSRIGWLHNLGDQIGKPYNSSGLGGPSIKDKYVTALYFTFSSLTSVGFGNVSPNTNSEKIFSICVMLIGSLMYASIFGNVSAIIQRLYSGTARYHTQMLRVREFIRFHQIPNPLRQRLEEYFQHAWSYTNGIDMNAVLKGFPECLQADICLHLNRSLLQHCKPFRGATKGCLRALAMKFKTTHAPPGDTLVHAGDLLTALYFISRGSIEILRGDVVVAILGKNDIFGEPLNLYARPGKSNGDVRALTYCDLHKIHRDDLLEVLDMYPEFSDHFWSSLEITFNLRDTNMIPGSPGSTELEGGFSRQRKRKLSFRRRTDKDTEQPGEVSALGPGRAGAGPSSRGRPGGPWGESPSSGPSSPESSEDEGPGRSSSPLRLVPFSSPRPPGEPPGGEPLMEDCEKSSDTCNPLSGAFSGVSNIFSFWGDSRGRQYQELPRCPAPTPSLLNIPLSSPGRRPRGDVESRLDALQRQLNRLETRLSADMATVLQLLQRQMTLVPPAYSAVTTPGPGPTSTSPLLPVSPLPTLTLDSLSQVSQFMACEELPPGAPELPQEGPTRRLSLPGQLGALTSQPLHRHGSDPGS

The assay concerns the target human ether-à-go-go-related gene (hERG) potassium channel (human, UniProt Q12809). Put plainly: primary screen, population patch clamp on CHO cells stably expressing hERG; higher = less effect of the substance.
On to `COc1ccc(-n2cccc2/C=C/[N+](=O)[O-])cc1`, for which the “hERG current change (%, negative = inhibition) at 10uM” value is on record as -50.4%.
On to `CN(C)CCn1c(NCc2ccc3c(c2)OCO3)nc2ccccc21.Cl`, for which the “hERG current change (%, negative = inhibition) at 10uM” value is reported as -59.5%.
`Cc1nnc(SCC(=O)Nc2ccccc2)n1CCc1ccccc1`: the “hERG current change (%, negative = inhibition) at 10uM” value turned out to be -33%.
For `COc1ccc(C(=O)N2CCN(Cc3cc(OC)ccc3OC)CC2)cc1.O=C(O)C(=O)O` the value was -36%.
For `CCc1ccc(N(CC(=O)Nc2ccc(NC(C)=O)cc2)S(=O)(=O)c2ccccc2)cc1` the value was 10.5%; for `CCc1nc2ccccc2n1Cc1ccc(F)cc1`, -0.73%; for `O=C(CCC(=O)Nc1ccccc1)N/N=C/C=C/c1ccccc1`, 32.1%.
With `O=C(Nc1ccccc1)NN(C(=O)CCl)c1ccccc1` the figure was 6.85%; with `CCOC(=O)N1CCC(NC(=O)CCc2nc(C3=CCN(C)CC3)no2)CC1`, -3.37%.
On to `COc1cc(CNc2ccccc2)c([N+](=O)[O-])cc1OC.O=C(O)C(=O)O`, for which the “hERG current change (%, negative = inhibition) at 10uM” value is listed as -3.72%.
For `Cc1cc(=O)oc2cc(OCCCN3C(=O)c4ccccc4C3=O)ccc12` the value was 10.4%; for `Cc1ccc(/C=C2\SC(=S)N(c3cccnc3)C2=O)cc1`, 18.9%; for `O=C(CS(=O)(=O)c1cn(Cc2ccc(F)cc2)c2ccccc12)N1CCCCC1`, -0.405%.
For `CCCc1c(O)nc(SCCN(CC)CC)n(C(=O)c2ccccc2)c1=O.Cl` the value was -58%; for `Cc1cc(N2CCN(C(=O)c3ccco3)CC2)nc(-c2ccccc2)n1`, -65.4%; for `Cc1cccc(NC(=O)CSc2nnc(Cn3cnc4ccccc43)o2)c1`, -9.07%.
With `c1ccc(CSc2nc3ccccc3[nH]2)cc1` the figure was 17.6%.
On to `CC1(C)Nc2ccccc2C(=O)N1c1ccccc1`, for which the “hERG current change (%, negative = inhibition) at 10uM” value was 20.5%.
Consider `COc1ccc(C(=O)N2CCN(c3ncccn3)CC2)cc1S(=O)(=O)N1CCOCC1`, for which the “hERG current change (%, negative = inhibition) at 10uM” value was 6.96%.
For `O=C1N=C(N2CCCCC2)S/C1=C\c1ccc(Cl)cc1` the value was 9.15%; for `Cc1ccccc1NC(=O)NCC1CCN(C(=O)OC(C)(C)C)CC1`, -19.6%.
Regarding `CN1CCN(c2ccc(NC(=S)NC(=O)c3cccc4c(Br)cccc34)cc2)CC1`, the “hERG current change (%, negative = inhibition) at 10uM” value was determined as 16.2%.
For `COc1ccc(CN(C)C2CCN(C)CC2)cc1OC` the value was 21.8%; for `N#Cc1c(-c2ccccc2)c(-c2ccccc2)n(Cc2ccco2)c1NC(=O)c1cccs1`, 12.6%.

These data come from PMC4336329 (PLoS ONE, 2015).
